{"source": "PubChem BioAssay (Tox21)", "note": "Records with an inconclusive call do not appear. Entries that show only a call come without a potency. Active and inactive are the calls of the source. The call rests on the fitted dose curve; in most records, active means well fitted cell-killing curve with a large enough effect in the repeat runs; inconclusive means weak or mixed curves, or effect the other way; inactive means flat fitted curve, though single readings scatter. Potency means the concentration at half of the fitted maximal effect."}
{"experiment": "qHTS assay to identify small molecule antagonists of the androgen receptor (AR) signaling pathway using the MDA cell line - cell viability counter screen (AID 743041; further: nearly all actives have a fitted effect of over 45% in size)", "conditions": "MDA-kb2 viability, CellTiter-Fluor, 16 h, cells co-treated with R1881 androgen agonist; series mostly up to 70.3 µM", "text": "National Center for Advancing Translational Sciences [NCATS]\nNIH Chemical Genomics Center [NCGC]\nU.S. Environmental Protection Agency [EPA]\nNational Institutes of Environmental Health Sciences [NIEHS]\nNational Toxicology Program [NTP]\nU.S. Food and Drug Administration [FDA]\nAndrogen receptor (AR), a nuclear hormone receptor, plays a critical role in AR-dependent prostate cancer and other androgen related diseases. Endocrine disrupting chemicals (EDCs) and their interactions with steroid hormone receptors like AR may cause disruption of normal endocrine function as well as interfere with metabolic homeostasis, reproduction, developmental and behavioral functions. To identify the compounds that inhibit AR signaling, MDA-kb2 AR-luc cell line (from ATCC, deposited by Wilson et al.) was used to screen the Tox21 10K compound library. MDA-kb2 AR-luc cell line is human breast carcinoma cell line that was stably transfected with a luciferase reporter gene under control of the MMTV promoter containing response elements for both androgen receptor (AR) and glucocorticoid receptor (GR). The cytotoxicity of the Tox21 compound library against the MDA-kb2 AR-luc cell line was tested in parallel by measuring the cell viability using CellTiter-Fluor assay (Promega, Madison, WI) in the same wells.\nTox21 Assay Protocol Summary:\nMDA-kb2 AR-luc cells were dispensed at 3,000 cells/4 uL/well of culture medium into white wall/solid-bottom 1536-well plates using a Multidrop Combi (ThermoFisher Scientific, Waltham, MA) dispenser. After the assay plates were incubated at a 37C and 0% CO2 for 5 hr, 23 nL of compounds dissolved in DMSO, positive controls or DMSO only was transferred to the assay plate by a Pintool station (Kalypsys, San Diego, CA), followed by addition of 1 uL of agonist (R1881) in culture medium using a Bioraptr Flying Reagent Dispenser (FRD) workstation (Beckman Coulter, Indianapolis, IN, USA). The plates were incubated at a 37C and 0% CO2 for 16 h. After 15.5 h incubation, 1uL of CellTiter-Fluor reagent (Promega) was added using a Bioraptr FRD to each plate for measuring cytotoxicity. The fluorescence intensity was quantified on a ViewLux plate reader (PerkinElmer, Shelton, CT) following 30 min incubation at 37C and 0% CO2."}
{"smiles": "CCOC(=O)CC(O)(CC(=O)OCC)C(=O)OCC", "Potency": "inactive"}
{"smiles": "CC(C(=O)O)c1ccc2c(c1)Cc1cccnc1O2", "note": "(stereo not given)", "Potency": "inactive"}
{"smiles": "C(/C=C/C=C/Nc1ccccc1)=Nc1ccccc1", "Potency": "inactive"}
{"smiles": "CC1=CC(=C(c2ccc(N)cc2)c2ccc(N)cc2)C=CC1=N", "Potency": "7.5 µM (active)"}
{"smiles": "Clc1cc(Cl)c2c(c1)N=C1CCCCCN1C2", "Potency": "inactive"}
{"smiles": "COc1cc(C)c(Cc2cnc(N)nc2N)cc1OC", "Potency": "inactive"}
{"smiles": "CCOc1ccc(NC(C)=O)cc1N", "Potency": "inactive"}
{"smiles": "[O-][n+]1ccc(Cl)cc1", "Potency": "inactive"}
{"smiles": "N#CCCCC(C#N)CCC#N", "note": "(stereo not given)", "Potency": "inactive"}
{"smiles": "OCCCO", "Potency": "inactive"}
{"smiles": "Cc1ccc(S(=O)(=O)NC(=O)NC2CCCC2)cc1", "Potency": "inactive"}
{"smiles": "Nc1ccc(-c2ccc(F)cc2)cc1", "Potency": "inactive"}
{"smiles": "Oc1ccc(Oc2ccccc2)cc1", "Potency": "inactive"}
{"smiles": "COC(=O)c1cc(Cl)ccc1[N+](=O)[O-]", "Potency": "inactive"}
{"smiles": "Cc1ccc(NC=O)c(C)c1", "Potency": "inactive"}
{"smiles": "C=CC(=O)NC(C)(C)C", "Potency": "inactive"}
{"smiles": "Cc1cc(N)n(-c2ccccc2)n1", "Potency": "inactive"}
{"smiles": "O=C(O)c1cccnc1Nc1cccc(C(F)(F)F)c1", "Potency": "inactive"}
{"smiles": "CCCCOc1ccc(N)cc1", "Potency": "inactive"}
{"smiles": "CO[C@@H]1[C@@H](O[C@@H]2O[C@H](C)[C@@H](O[C@H]3C[C@@](C)(O)[C@@H](O)[C@H](C)O3)[C@H](N(C)C)[C@H]2O)[C@@H](CC=O)C[C@@H](C)[C@@H](O[C@@H]2CC[C@H](N(C)C)[C@@H](C)O2)/C=C/C=C/C[C@@H](C)OC(=O)C[C@H]1OC(C)=O", "Potency": "inactive"}
{"smiles": "CCCCCO", "Potency": "inactive"}
{"smiles": "CC(=O)Nc1ccn(C2COC(COC(=O)c3ccccc3)O2)c(=O)n1", "note": "(stereo not given)", "Potency": "inactive"}
{"smiles": "CCCC1CCCC(=O)O1", "note": "(stereo not given)", "Potency": "inactive"}
{"smiles": "O=C(O)c1ccc2c(c1)nc(C(=O)NC1CCN(C3CC3)CC1)n2Cc1cc(-c2ccc(Cl)s2)on1", "Potency": "inactive"}
{"smiles": "CCC[Si](OC)(OC)OC", "Potency": "inactive"}
{"smiles": "O=C1CCCN1CCO", "Potency": "inactive"}
{"smiles": "NC(=O)c1cc[n+](CC2=C(C(=O)[O-])N3C(=O)[C@@H](NC(=O)Cc4cccs4)[C@H]3SC2)cc1", "Potency": "inactive"}
{"smiles": "C=Cc1ccc(C=C)cc1", "Potency": "inactive"}
{"smiles": "COC(=O)/C=C/C(C)=C\\C=C\\C(C)=C\\C=C\\C=C(C)\\C=C\\C=C(C)\\C=C\\C(=O)O", "Potency": "inactive"}
{"smiles": "O=C(O)c1ccc(O)c(O)c1", "Potency": "inactive"}
{"smiles": "O=[N+]([O-])c1ccccc1CCO", "Potency": "inactive"}
{"smiles": "O=C(OC1C[C@H]2CC[C@@H](C1)[N+]21CCCC1)C(O)(c1ccccc1)c1ccccc1", "note": "(stereo not given in full)", "Potency": "inactive"}
{"smiles": "CCOc1cc(OCC)c(C(C)=O)cc1OCC", "Potency": "inactive"}
{"smiles": "O=C(NC1CCN(CCc2c[nH]c3ccccc23)CC1)c1ccccc1", "Potency": "inactive"}
{"smiles": "CC1(C)C(=O)NC(=O)N1CO", "Potency": "inactive"}
{"smiles": "CC(C)(C)NCC(O)COc1ccc(NC(=O)NC2CCCCC2)cc1", "note": "(stereo not given)", "Potency": "inactive"}
{"smiles": "CC1(C)CC(=O)CC(C)(C)N1", "Potency": "inactive"}
{"smiles": "Nc1ccccc1Nc1ccccc1", "Potency": "inactive"}
{"smiles": "FC1(F)C(F)(F)C(F)(F)C2(F)C(F)(C1(F)F)C(F)(F)C(F)(F)C1(F)C(F)(F)C(F)(F)C(F)(F)C(F)(F)C12F", "note": "(stereo not given)", "Potency": "inactive"}
{"smiles": "Clc1ccccc1-c1nc(-c2ccncc2)no1", "Potency": "inactive"}
